According to the supplement of paper PMC12669032:
Unmarked numbers belong to inactive results.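 How the source made its calls: active = AUC reduced over 20% with Padj below 0.05 in at least 2 of 3 replicates; inactive = otherwise.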

tested on: Streptococcus salivarius; assay: growth AUC relative to DMSO control (median of replicates) (fraction); higher = more growth (less inhibition), active = hit call of the paper; settings: 20 µM; 24 h
In short: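 Each value is the median of three biological replicates, grown on separate days, of a gut bacterial monoculture incubated anaerobically at 37 °C in mGAM with 20 µM compound (1% DMSO). Cultures started at OD600 0.05 and were read at OD600 hourly for 24 h, with the minimum OD set to 0. Area under the growth curve was normalised to the plate median of solvent-only wells, or to row and column medians on the industrial chemical plate.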

First: CC1(C)C(C=C(Cl)Cl)C1C(=O)OC(C#N)c1ccc(F)c(Oc2ccccc2)c1 (mixture of isomers)
Second: CNC(=O)/C(=N/OC)c1ccccc1Oc1ccccc1
The “growth AUC” value of the first is lower: 0.974 for the first, 0.989 for the second.

First: c1ccc2c(c1)cc1ccc3cccc4ccc2c1c34
Second: CC(C)(COCc1cccc(Oc2ccccc2)c1)c1ccc(OC(F)(F)Br)cc1
The “growth AUC” value of the first is higher: 1.06 for the first, 0.966 for the second.

First: CCc1cccc(C)c1N(C(=O)CCl)C(C)COC (centres undefined)
Second: CCCCOCN(C(=O)CCl)c1c(CC)cccc1CC
The “growth AUC” value of the first is higher: 1.05 for the first, 0.915 for the second.

First: CO/C=C(/C(=O)OC)c1ccccc1Oc1cc(Oc2ccccc2C#N)ncn1
Second: COC(=O)c1ccccc1CS(=O)(=O)NC(=O)Nc1nc(OC)cc(OC)n1
The “growth AUC” value of the first is lower: 0.991 for the first, 1.01 for the second.

Compared with `O=C(NCCc1ncc(C(F)(F)F)cc1Cl)c1ccccc1C(F)(F)F`, `OC(c1ccc(Cl)cc1)(c1cncnc1)c1ccccc1Cl` (centres undefined) is lower in “growth AUC” value: 1.01 for the first, 0.939 for the second.

Compared with `CC(=O)CC(c1ccc(Cl)cc1)c1c(O)c2ccccc2oc1=O` (centres undefined), `O=C(NC(=O)c1c(F)cccc1F)Nc1ccc(Cl)cc1` is higher in “growth AUC” value: 0.987 for the first, 0.992 for the second.

Compared with `CCOP(=S)(OCC)Oc1ccc(S(C)=O)cc1` (centres undefined), `COP(=S)(OC)Oc1ccc(S(C)=O)c(C)c1` (centres undefined) is lower in “growth AUC” value: 1.03 for the first, 0.988 for the second.

First: CCOP(=O)(NC(C)C)Oc1ccc(S(C)(=O)=O)c(C)c1 (centres undefined)
Second: COP(=O)(OC)Oc1ccc(S(C)(=O)=O)c(C)c1
The “growth AUC” value of the first is lower: 0.999 for the first, 1.01 for the second.

First: Clc1cccc(C(Cl)(Cl)Cl)n1
Second: O=C1c2ccccc2C(=O)N1SC(Cl)(Cl)Cl
The “growth AUC” value of the first is lower: 0.959 for the first, 1.01 for the second.

First: Clc1ccc(C(c2ccc(Cl)cc2)C(Cl)(Cl)Cl)cc1
Second: O=[N+]([O-])c1ccc(Oc2ccc(Cl)cc2Cl)cc1
The “growth AUC” value of the first is lower: 0.897 for the first, 0.981 for the second.

Going from `C[Si](Cn1cncn1)(c1ccc(F)cc1)c1ccc(F)cc1` to `CCOC(=O)Nc1cccc(OC(=O)Nc2ccccc2)c1`, the “growth AUC” value rises from 0.988 to 1.02.

Compared with `CCCCN(CC)c1c([N+](=O)[O-])cc(C(F)(F)F)cc1[N+](=O)[O-]`, `CCCCOC(=O)c1ccccc1C(=O)OCCCC` is lower in “growth AUC” value: 1.03 for the first, 1.02 for the second.

Going from `Cc1cc(Cl)ccc1OCC(=O)O` to `CCCSP(=O)(OCC)Oc1ccc(Br)cc1Cl` (centres undefined), the “growth AUC” value rises from 0.983 to 1.01.

First: CN(C)C(CSC(N)=O)CSC(N)=O.Cl
Second: CNC(=O)O/N=C(\SC)C(=O)N(C)C
The “growth AUC” value of the first is lower: 1 for the first, 1.02 for the second.

First: O=NN(CCO)CCO
Second: O=C(O)C(Cl)Cl
The “growth AUC” value of the first is lower: 0.986 for the first, 1.02 for the second.

Compared with `C1CCC(NC2CCCCC2)CC1.O=NO`, `C=CCC1=C(C)C(OC(=O)[C@@H]2[C@@H](C=C(C)C)C2(C)C)CC1=O` (some centres undefined) is higher in “growth AUC” value: 0.986 for the first, 1.01 for the second.

First: Clc1cc(Cl)c(Cl)c(Cl)c1
Second: CNC(=O)Oc1cc(C)c(N(C)C)c(C)c1
The “growth AUC” value of the first is higher: 0.968 for the first, 0.961 for the second.

First: COP(=O)(OC)Oc1ccc(SC)c(C)c1
Second: CCOP(=S)(OCC)SCSc1ccc(Cl)cc1
The “growth AUC” value of the first is lower: 1 for the first, 1.03 for the second.

For `C=CC(N)=O`, the “growth AUC” value was 1.01.

For `O=c1oc2ccccc2c(O)c1C(CC(O)c1ccc(-c2ccc(Br)cc2)cc1)c1ccccc1` (centres undefined), the “growth AUC” value was 0.553 (active).
In the case of `Oc1ccc(Cl)cc1Cc1cc(Cl)ccc1O`, the “growth AUC” value is reported as 0.445 (active).
